“And” between values parts separate entries of the source, which are not always exact repeats. Equal values may be shown once. This is part of a sample that, as a whole, favours compounds with a hit. Of some 83,000 tested, about 20% had one in any assay.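 The test compound was applied at a single concentration to cells in 96-well plates for 48 hours, and percent growth was recorded.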 A number with no mark means an inactive call. The calls were made as follows: active = growth percent below 10; inactive = the rest.
test system: MOLT-4 leukemia; test: NCI-60 one-dose screen, 48 h (100 = growth as untreated, 0 = no growth, -100 = all killed); conditions: 10 µM unless noted

Row | SMILES | growth
1 | NS(=O)(=O)c1cc2c(cc1Cl)NC(C(Cl)Cl)NS2(=O)=O (stereo not given) | 95.1% and 92.4%
2 | Nc1ccccc1Nc1ccccc1 | 53.5% and 88.3%
3 | c1ccc2c(CC3=NCCN3)cccc2c1 | 113% and 108%
4 | Clc1ccc(NC(Nc2ccc(Cl)cc2)C(Cl)(Cl)Cl)cc1 | 70.3% and 89.5%
5 | CCOc1ccc2c(S(=O)(=O)O)cccc2c1[N+](=O)[O-] | 86.8% and 96.4%
6 | CCN(CC)CCCC(C)N(Cc1ccccc1)CC(O)c1ccc(Cl)cc1 (stereo not given) | 107% and 103%
7 | Cn1cnc([N+](=O)[O-])c1Sc1ncnc2nc[nH]c12 | 66.1% and 56.6%
8 | Nc1nc2ncc(CNc3ccc(C(=O)N[C@@H](CCc4nn[nH]n4)C(=O)O)cc3)nc2c(=O)[nH]1 | 95.6%
9 | Oc1c(Cl)cc(Cl)cc1Sc1cc(Cl)cc(Cl)c1O | 38.7% and 16.2% and 91%
10 | O=S1(=O)CC(Br)C(Br)C1 (stereo not given) | 61.3% and 68.6%
